The antibiotic and cytotoxicity screens of Wong et al. (2023)
Among all 39,000 compounds or so, about 3,300 (8.5%) were called active. The sample as a whole holds a higher share of actives than the screen did.

These compounds were tested on HepG2 (assay: cytotoxicity call (relative viability < 0.9)). Conditions: 10 µM.

| Compound | cytotoxicity call |
| --- | --- |
| C[C@@H]1CCCCO[C@@H](CN(C)CC2CCCCC2)[C@@H](C)CN([C@H](C)CO)C(=O)c2cc(NC(=O)Nc3ccc(C(F)(F)F)cc3)ccc2O1 | active |
| CO[C@@H]1[C@H](O[P@@](=O)(OC[C@H]2O[C@@H](n3cnc4c(N)ncnc43)C[C@@H]2O)SCOC(=O)OC(C)C)[C@@H](CO)O[C@H]1n1ccc(=O)[nH]c1=O | inactive |
| CCCNC(=O)Nc1ccc2c(c1)OC[C@H](C)N(C(=O)C1CCOCC1)C[C@H](C)[C@@H](OC)CN(C)C2=O | inactive |
| COc1ccc(S(=O)(=O)N(C)C[C@H]2Oc3cc(-c4ccccc4OC)ccc3S(=O)(=O)N([C@H](C)CO)C[C@H]2C)cc1 | active |
| C[C@@H]1CN([C@@H](C)CO)C(=O)c2cc(NC(=O)c3ccccc3)ccc2O[C@@H](C)CCCCO[C@H]1CN(C)S(=O)(=O)c1ccc(Cl)cc1 | active |
| NCCc1c(C(=O)O)[nH]c2ccc(Br)cc12 | inactive |
| COC(=O)[C@H](Cc1ccccc1)N1CC(/C=C/C2CC2)=C[C@@H]1[C@@H](O)CCn1cc(-c2ccc(C(=O)NO)cc2)nn1 | inactive |
| C[C@H]1CN([C@@H](C)CO)C(=O)Cc2cc(N(C)C)ccc2O[C@H]1CN(C)S(=O)(=O)c1ccc(Cl)cc1 | active |
| CN1C(=O)c2cc(NC(=O)C3CCC3)ccc2OC[C@H]2O[C@H](CC(=O)NCCc3ccncc3)CC[C@@H]21 | inactive |
| C[C@@H]1CN([C@H](C)CO)C(=O)c2cccc(NC(=O)c3ccc(-c4nccs4)cc3)c2O[C@H]1CN(C)Cc1ccc(C(F)(F)F)cc1 | inactive |
| C[C@@H]1CN([C@@H](C)CO)C(=O)Cc2cc(NC(=O)Nc3ccc(C(F)(F)F)cc3)ccc2O[C@H]1CN(C)Cc1ccccc1 | inactive |
| CCc1ccc(Nc2c3c(nc4ccccc24)CCC3)cc1 | active |
| CN1C(=O)c2cc(NC(=O)C3CCOCC3)ccc2OC[C@@H]2O[C@@H](CC(=O)NCc3ccc4c(c3)OCO4)CC[C@H]21 | inactive |
| C[C@@H]1CCCCO[C@@H](CN(C)Cc2ccc(Cl)c(Cl)c2)[C@@H](C)CN([C@@H](C)CO)C(=O)c2cc(NS(=O)(=O)c3ccc(F)cc3)ccc2O1 | inactive |
| COc1ccc(S(=O)(=O)N(C)C[C@H]2Oc3c(NC(=O)NC(C)C)cccc3C(=O)N([C@H](C)CO)C[C@@H]2C)cc1 | inactive |
| O=C(COc1ccc(S(=O)(=O)N2CCOCC2)cc1)N1CCOCC1 | inactive |
| C[C@@H]1CN([C@@H](C)CO)C(=O)c2cc(NC(=O)Nc3ccc(C(F)(F)F)cc3)ccc2O[C@@H](C)CCCCO[C@@H]1CN(C)S(=O)(=O)c1ccc(F)cc1 | inactive |
| COc1ccc(S(=O)(=O)N(C)C[C@H]2Oc3c(NC(=O)Nc4cccc5ccccc45)cccc3C(=O)N([C@H](C)CO)C[C@@H]2C)cc1 | active |
| C[C@@H]1CCCCO[C@H](CN(C)Cc2ccc(C(F)(F)F)cc2)[C@@H](C)CN([C@@H](C)CO)C(=O)c2cc(N(C)C)ccc2O1 | inactive |

| Compound | cytotoxicity call |
| --- | --- |
| C[N+](C)(C)CCCC[C@@H]1NC(=O)[C@H]2C[C@@H](C(=O)NCc3ccc(F)cc3)[C@@H](c3ccc(O)cc3)N2C1=O | inactive |
| C[C@@H]1CCCCO[C@H](CN(C)C(=O)C2CCCCC2)[C@H](C)CN([C@@H](C)CO)C(=O)c2cc(NC(=O)Nc3ccc4c(c3)OCO4)ccc2O1 | inactive |
| N#CCCn1c(CC(N)=O)nc2ccccc21 | inactive |
| O=C(NC(=O)N1CCOCC1)c1ccc(S(=O)(=O)N2CCOCC2)cc1 | inactive |
| Cc1noc(C)c1NC(=O)Nc1ccc2c(c1)C(=O)N([C@@H](C)CO)C[C@@H](C)[C@H](CN(C)S(C)(=O)=O)O2 | inactive |
| CCc1nc2c(OCC(=O)c3ccc(Cl)cc3Cl)cccn2c1N(C=O)Cc1ccc(OC)cc1 | inactive |
| COc1ccc(NC(=O)N(C)C[C@@H]2Oc3ccc(NS(C)(=O)=O)cc3CC(=O)N([C@@H](C)CO)C[C@@H]2C)cc1 | inactive |
| C[C@@H]1CN([C@@H](C)CO)C(=O)c2cc(NC(=O)CCN3CCOCC3)ccc2O[C@@H]1CN(C)S(=O)(=O)c1ccccc1 | inactive |
| C[C@H]1CN([C@@H](C)CO)C(=O)c2cc(C#CC3(O)CCCC3)cnc2O[C@H]1CN(C)C(=O)Cc1ccccc1 | inactive |
| O=C(CCn1ccc(=O)[nH]c1=O)Nc1ccc2c(c1)NC(=O)CO2 | inactive |
| C/N=C1\S[C@@H](CC(=O)NC(C)C)C(=O)N1C | inactive |
| CNCc1ccncc1 | inactive |
| Cc1ccc(S(=O)(=O)Nc2ccc3c(c2)CC(=O)N([C@@H](C)CO)C[C@@H](C)[C@@H](CN(C)Cc2ccncc2)O3)cc1 | inactive |
| NCc1cc(-c2ccccc2Cl)on1 | inactive |
| C[C@H]1CN([C@@H](C)CO)C(=O)c2cc(NC(=O)Nc3ccc(C(F)(F)F)cc3)ccc2O[C@H]1CN(C)S(=O)(=O)c1ccc(F)cc1 | active |
| O=C(NCC1CC1)[C@@H]1[C@@H](CO)[C@@H]2Cn3c(cccc3=O)[C@H]1N2C(=O)c1cccnc1 | inactive |
| C[C@@H]1CN([C@@H](C)CO)C(=O)c2cc(NC(=O)Nc3ccc4c(c3)OCO4)ccc2O[C@H]1CN(C)Cc1ccc(C(F)(F)F)cc1 | inactive |
| O=C1O[C@@H](c2ccccc2)[C@@H](c2ccccc2)N2[C@@H](c3ccc(OCCO)cc3)[C@]3(C(=O)Nc4ccc(C#CC5=CCCCC5)cc43)[C@@H](C(=O)N3CCCCCCC3)[C@H]12 | active |
